D1 agonist = activates the human D1 dopamine receptor; P21728; HEK293 T-REx D1 cells, calcium flux, agonist mode; activation, % at 2 µM; hit rate 1% among 360,000; note: 0% is about no effect
Target sequence (P21728 whole entry, looked up): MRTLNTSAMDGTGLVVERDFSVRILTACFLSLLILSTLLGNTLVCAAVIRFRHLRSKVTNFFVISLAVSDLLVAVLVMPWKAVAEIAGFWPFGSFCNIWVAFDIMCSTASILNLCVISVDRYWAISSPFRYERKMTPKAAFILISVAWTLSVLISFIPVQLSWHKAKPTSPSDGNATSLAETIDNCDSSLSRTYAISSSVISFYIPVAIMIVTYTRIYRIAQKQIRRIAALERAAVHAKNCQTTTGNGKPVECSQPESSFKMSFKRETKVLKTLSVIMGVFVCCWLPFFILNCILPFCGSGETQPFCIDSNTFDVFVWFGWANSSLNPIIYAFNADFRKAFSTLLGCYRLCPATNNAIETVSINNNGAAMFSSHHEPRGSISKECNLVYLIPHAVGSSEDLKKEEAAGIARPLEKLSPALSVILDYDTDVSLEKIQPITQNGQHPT
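Tetracycline-induced HEK293 TREx D1 cells, force-coupled to calcium signalling, were dye-loaded with a no-wash calcium kit. Compound was pin-added after a 10 s baseline. Fluorescence was read kinetically at 1 cycle/s for 180 s, with calcium rises flagged as agonism.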
D1 potentiator = enhances dopamine response at the human D1 receptor; P21728; hit rate 0.036% among 360,000; AID 504651; potentiation, % at 10 µM; HEK293 TREx D1 cells, calcium flux, dopamine EC20 potentiation; in the data active = potentiation above about 30%; note: 0% is about no effect
TRHR enhancer = allosterically enhances the human TRH receptor | P34981 | TRHR cells, fluo-8 calcium fluorescence, EC20 TRH enhancement | enhancement, % at 2 µM | hit rate 0.66% among 360,000 | AID 493056; in the data active = enhancement above about 30%; note: 0% is about no effect
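TRHR-expressing cells loaded with fluo-8 calcium dye were read kinetically (ex 480/em 530) during compound addition, then stimulated with an EC20 of TRH (10 nM final). Enhancement of the Gq-mediated intracellular calcium response was scored.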
D1 antag = human D1 dopamine receptor antagonism; hit rate 3.2% among 360,000; AID 504652; activity change, negative = inhibition, % at 10 µM; HEK293 TREx D1 cells, calcium flux, dopamine EC80; stronger effect = lower value; P21728; in the data active = activity change below about -30%; note: % is set by controls: 0 for no effect and ±100 for the full control effect
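Allosteric or orthosteric antagonism assessed as attenuation of the calcium response to EC80 dopamine, added 180 s after compound, in induced HEK293 Trex D1 cells loaded with no-wash calcium dye.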
TRHR agonist = activates the human TRH receptor. TRHR cells, calcium flux fluo-8, FDSS agonist mode. hit rate 0.18% among 360,000. P34981. AID 493084. activation, % at 2 µM; note: 0% is about no effect
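Steps: seed TRHR cells overnight; add fluo-8 no-wash Ca dye, RT 30 min–1.5 h; record 10 s baseline; pin-transfer compounds; monitor fluorescence 1 cycle/s for the agonist window. Calcium increases flag candidate agonists.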
The depositor's hits bear a star. This is a sample that favours compounds with a hit; in the whole collection about 4.6% have one here. Cut-off read from the data, not from the text of the source, unless noted: active = activation above about 30%; inactive = the rest.

Results for Cc1nc2sccn2c(=O)c1S(=O)(=O)NCC1CCN(Cc2ccccc2Cl)CC1 ?
D1 agonist: 5; D1 potentiator: 9; TRHR enhancer: -1; D1 antag: -66*; TRHR agonist: 1

Results for Oc1c(C(c2cccc(Br)c2)N2CCCC2)sc2nc(-c3ccco3)nn12 (configuration not stated) ?
D1 agonist: 0; D1 potentiator: -3; TRHR enhancer: -7; TRHR agonist: 0

How did CN1CCN(C2Cc3ccccc3Sc3ccc(Cl)cc32)CC1 (configuration not stated) do in these assays?
D1 agonist: 7; D1 potentiator: -6; TRHR enhancer: 13; D1 antag: -105*; TRHR agonist: 1

What do the screens show for `CCCCn1cnc2cc(NCc3ccccc3Cl)ccc21`?
D1 agonist: 16; D1 potentiator: 3; TRHR enhancer: 13; D1 antag: 14; TRHR agonist: -2

Results for Cc1ccc(S(=O)(=O)N2CCN(c3ncnc4sccc34)CC2)cc1C ?
D1 agonist: 9; D1 potentiator: -6; TRHR enhancer: 1; D1 antag: -15; TRHR agonist: 0

Results for Cc1nc2ccn(Cc3ccco3)c(=O)c2cc1C(=O)N1CCN(c2ccc(F)cc2)CC1 ?
D1 agonist: 10; D1 potentiator: -7; TRHR enhancer: 4; D1 antag: -12; TRHR agonist: -1

Results for CCCS(=O)(=O)N1CCCC(C(=O)NCCOC)C1 (configuration not stated) ?
D1 agonist: -1; D1 potentiator: 0; TRHR enhancer: 3; D1 antag: 5; TRHR agonist: 0

How did O=C(CCN1C(=O)C2C3C=CC(C4CC34)C2C1=O)Oc1ccc(Br)cc1 (configuration not stated) do in these assays?
D1 agonist: 2; D1 potentiator: -10; TRHR enhancer: -2; D1 antag: -62*; TRHR agonist: 0

How did CN(CC(=O)Nc1ccccc1Cl)CC(=O)Nc1sc2c(c1C(N)=O)CCC2 do in these assays?
D1 agonist: 0; D1 potentiator: -1; TRHR enhancer: -2; D1 antag: -6; TRHR agonist: 0

What do the screens show for `CCN1C(=O)/C(=C2/C=CC=CN2C)SC1=S`?
D1 agonist: 2; D1 potentiator: -1; TRHR enhancer: -3; D1 antag: -33*; TRHR agonist: 1

Results for Cc1cccc(Cn2nnc3c(=O)[nH]c(C4CCN(C(=O)c5ccc(F)cc5)CC4)nc32)c1 ?
D1 agonist: -2; D1 potentiator: -3; TRHR enhancer: 3; D1 antag: 0; TRHR agonist: 0

Results for Cc1ccc(C)c(C(C)NC(=S)NC2CCCCC2)c1 (configuration not stated) ?
D1 agonist: 17; D1 potentiator: -2; TRHR enhancer: -5; D1 antag: -2; TRHR agonist: 1

How did CCOc1ccccc1NC(=O)CSc1nc(=O)[nH]c2c1CCCC2 do in these assays?
D1 agonist: -3; D1 potentiator: 8; TRHR enhancer: 1; TRHR agonist: 0

What do the screens show for `COc1ccc(CCNC(=O)Cn2c(C)c3cnn(-c4ccccc4)c(=O)c3c2C)cc1OC`?
D1 agonist: -1; D1 potentiator: -3; TRHR enhancer: -4; D1 antag: 4; TRHR agonist: 0

What do the screens show for `COc1ccc(C2CC(c3cccc(C)c3)n3nc(N)nc3N2)cc1` (configuration not stated)?
D1 agonist: 0; D1 potentiator: 0; TRHR enhancer: 10; D1 antag: -31*; TRHR agonist: 0

How did CCCCNC(=O)c1ccc(N2CCC3(CC2)OCCO3)c([N+](=O)[O-])c1 do in these assays?
D1 agonist: 2; D1 potentiator: -6; TRHR enhancer: 1; D1 antag: -50*; TRHR agonist: 0

Results for O=C(CCCc1nc(-c2ccc(Cl)cc2)no1)N1CCOCC1 ?
D1 agonist: 2; D1 potentiator: -6; TRHR enhancer: -2; D1 antag: -41*; TRHR agonist: 1

Results for COc1cccc(NC(=O)CSc2nc(=O)n(Cc3ccncc3)c3c2CCCC3)c1 ?
D1 agonist: 2; D1 potentiator: 37*; TRHR enhancer: -2; D1 antag: 0; TRHR agonist: 0

What do the screens show for `CCOC(=O)C1CCN(C(=O)c2cc(S(=O)(=O)N3CCOCC3)ccc2C)CC1`?
D1 agonist: 0; D1 potentiator: -3; TRHR enhancer: 31*; D1 antag: 3; TRHR agonist: 0

How did Cc1nn(C(=O)CCCC(=O)NCc2ccccc2)c2ccccc12 do in these assays?
D1 agonist: 0; D1 potentiator: -5; TRHR enhancer: -5; D1 antag: -17; TRHR agonist: -1

Screens as filed in PubChem.
